Active and inactive are the calls of the source. How the source made its calls: active means hit-call score of the fitted dose curve at least 0.9, where 1 is the maximum; inactive means score below 0.9.
Tests used:
Settings in all cases: mRNA level, 48 h; actives raise or lower the signal
[1] = read-out: CFLAR gene, CFLAR (gene 8837); assay: LTEA_HepaRG_CFLAR: Life Technologies and Expression Analysis (LTEA) Assay for CFLAR gene using HepaRG (AID 2283455)
In short: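 HepaRG cells were plated for 48 h, switched to serum-free induction medium, then exposed in duplicate for 48 h to 8 concentrations (top 100 uM, half-log steps, 0.5% DMSO). CFLAR mRNA was measured by qRT-PCR, normalized to ACTB, GAPDH and POLR2A.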

[2] = read-out: Forkhead box O1 (FOXO1), FOXO1 (gene 2308); assay: LTEA_HepaRG_FOXO1: Life Technologies and Expression Analysis (LTEA) Assay for Forkhead box O1 (FOXO1) using HepaRG (AID 2283456)
In short: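 Differentiated human HepaRG cells in serum-free induction medium were exposed in duplicate for 48 h to eight half-log concentrations (top 100 uM, 0.5% DMSO). FOXO1 mRNA was measured by TaqMan qRT-PCR, normalised to ACTB, GAPDH and POLR2A, and fitted bidirectionally against DMSO.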

[3] = read-out: growth arrest and DNA damage 45 (GADD45A), GADD45A (gene 1647); assay: LTEA_HepaRG_GADD45A: Life Technologies and Expression Analysis (LTEA) Assay for growth arrest and DNA damage 45 (GADD45A) using HepaRG (AID 2283458)
In short: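 Differentiated HepaRG cells exposed 48 h in serum-free induction medium to 8 concentrations, top 100 uM in half-log steps, 0.5% DMSO. GADD45A mRNA quantified by qRT-PCR, normalized to ACTB, GAPDH and POLR2A; bidirectional fit versus DMSO.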

[4] = read-out: Forkhead box O3 (FOXO3), FOXO3 (gene 2309); assay: LTEA_HepaRG_FOXO3: Life Technologies and Expression Analysis (LTEA) Assay for Forkhead box O3 (FOXO3) using HepaRG (AID 2283459)
In short: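 Differentiated human HepaRG cells in serum-free induction medium were exposed in duplicate for 48 h to eight half-log concentrations up to 100 uM in 0.5% DMSO. FOXO3 mRNA was quantified by qRT-PCR, normalized to ACTB, GAPDH and POLR2A, with bidirectional fitting versus DMSO.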

[5] = read-out: ABC Transporter (ABCB1), ABCB1 (gene 5243); assay: LTEA_HepaRG_ABCB1: Life Technologies and Expression Analysis (LTEA) Assay for ABC Transporter (ABCB1) using HepaRG (AID 2283460)
In short: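 Differentiated human HepaRG cells, plated 48 h then switched to serum-free induction medium, were exposed in duplicate to eight half-log concentrations up to 100 uM in 0.5% DMSO for 48 h. ABCB1 mRNA was measured by TaqMan qRT-PCR, normalized to ACTB/GAPDH/POLR2A.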

[6] = read-out: growth arrest and DNA damage 45 (GADD45B), GADD45B (gene 4616); assay: LTEA_HepaRG_GADD45B: Life Technologies and Expression Analysis (LTEA) Assay for growth arrest and DNA damage 45 (GADD45B) using HepaRG (AID 2283461)
In short: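 qRT-PCR read-out (Fluidigm TaqMan, housekeeping-normalized) of mRNA change in human HepaRG cells after 48 h chemical exposure; 8-point curve, top 100 uM, half-log steps, 0.5% DMSO vehicle; gain or loss fitted relative to DMSO baseline.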

[7] = read-out: ABC Transporter (ABCC3), ABCC3 (gene 8714); assay: LTEA_HepaRG_ABCC3: Life Technologies and Expression Analysis (LTEA) Assay for ABC Transporter (ABCC3) using HepaRG (AID 2283462)
In short: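 qRT-PCR read-out of ABCC3 transcript, normalized to three housekeeping genes (ACTB, GAPDH, POLR2A), after 48 h chemical exposure of human HepaRG cells. Eight half-log concentrations, highest 100 uM, in 0.5% DMSO; gain or loss fitted relative to DMSO baseline.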

[8] = read-out: ABC Transporter (ABCB11), ABCB11 (gene 8647); assay: LTEA_HepaRG_ABCB11: Life Technologies and Expression Analysis (LTEA) Assay for ABC Transporter (ABCB11) using HepaRG (AID 2283463)
In short: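 Differentiated human HepaRG cells were exposed for 48 h in serum-free induction medium to eight half-log concentrations up to 100 uM in 0.5% DMSO. ABCB11 mRNA was quantified by qRT-PCR, normalized to ACTB, GAPDH and POLR2A, and fitted bidirectionally versus DMSO.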

[9] = read-out: ABC Transporter (ABCC2), ABCC2 (gene 1244); assay: LTEA_HepaRG_ABCC2: Life Technologies and Expression Analysis (LTEA) Assay for ABC Transporter (ABCC2) using HepaRG (AID 2283464)
In short: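 qRT-PCR (TaqMan, Fluidigm array) read-out of ABCC2 mRNA, normalized to three housekeeping genes. Differentiated HepaRG cells were treated 48 h in serum-free induction medium with 8-point half-log series from 100 uM in 0.5% DMSO; curves fitted bidirectionally relative to DMSO.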

[10] = read-out: Broad substrate specificity ATP-binding cassette transporter ABCG2 (Homo sapiens) (UniProt Q9UNQ0); assay: LTEA_HepaRG_ABCG2: Life Technologies and Expression Analysis (LTEA) Assay for ABC Transporter (ABCG2) using HepaRG (AID 2283465)
In short: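 Differentiated HepaRG cells in serum-free induction medium were exposed for 48 h, in duplicate, to eight half-log concentrations up to 100 uM in 0.5% DMSO. ABCG2 mRNA was measured by TaqMan qRT-PCR, normalized to ACTB, GAPDH and POLR2A, and fitted bidirectionally versus DMSO.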

[11] = read-out: ATP-citrate lyase (ACLY), ACLY (gene 47); assay: LTEA_HepaRG_ACLY: Life Technologies and Expression Analysis (LTEA) Assay for ATP-citrate lyase (ACLY) using HepaRG (AID 2283466)
In short: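 Differentiated human HepaRG cells in serum-free induction medium exposed 48 h, in duplicate, to eight half-log concentrations from 100 uM top in 0.5% DMSO; ACLY mRNA measured by qRT-PCR, normalized to ACTB, GAPDH, POLR2A, fitted bidirectionally versus DMSO.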

[12] = read-out: Peroxisomal acyl-coenzyme A oxidase 1 (ACOX1) gene, ACOX1 (gene 51); assay: LTEA_HepaRG_ACOX1: Life Technologies and Expression Analysis (LTEA) Assay for Peroxisomal acyl-coenzyme A oxidase 1 (ACOX1) gene using HepaRG (AID 2283467)
In short: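 Differentiated human HepaRG cells were exposed in duplicate for 48 h in serum-free induction medium to eight half-log concentrations up to 100 uM in 0.5% DMSO. ACOX1 mRNA was then quantified by TaqMan qRT-PCR, normalized to ACTB, GAPDH and POLR2A.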

[13] = read-out: Alkaline Phosphatase, Placental (ALPP) gene, ALPP (gene 250); assay: LTEA_HepaRG_ALPP: Life Technologies and Expression Analysis (LTEA) Assay for Alkaline Phosphatase, Placental (ALPP) gene using HepaRG (AID 2283468)
In short: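 qRT-PCR readout of ALPP mRNA (Fluidigm TaqMan), normalized to ACTB/GAPDH/POLR2A, after 48 h chemical exposure of HepaRG cells; 8-point half-log series, top 100 uM, 0.5% DMSO vehicle. Bidirectional curve fit versus DMSO baseline.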

[14] = read-out: Bcl-2 (BAD) gene, BAD (gene 572); assay: LTEA_HepaRG_BAD: Life Technologies and Expression Analysis (LTEA) Assay for Bcl-2 (BAD) gene using HepaRG (AID 2283469)
In short: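 Differentiated human HepaRG cells in serum-free induction medium were exposed in duplicate for 48 h to eight concentrations (top 100 uM, half-log steps, 0.5% DMSO). BAD mRNA was quantified by qRT-PCR normalised to ACTB, GAPDH and POLR2A, with bidirectional fitting versus DMSO.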

[15] = read-out: Bcl-2 (BAX) gene, BAX (gene 581); assay: LTEA_HepaRG_BAX: Life Technologies and Expression Analysis (LTEA) Assay for Bcl-2 (BAX) gene using HepaRG (AID 2283470)
In short: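 Differentiated HepaRG cells exposed 48 h in serum-free induction medium, eight half-log concentrations from 100 uM, in duplicate, 0.5% DMSO vehicle. BAX mRNA by TaqMan qRT-PCR, normalised to ACTB, GAPDH and POLR2A.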

[16] = read-out: adenosine kinase (ADK) gene, ADK (gene 132); assay: LTEA_HepaRG_ADK: Life Technologies and Expression Analysis (LTEA) Assay for adenosine kinase (ADK) gene using HepaRG (AID 2283471)
In short: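 Following 48 h exposure of HepaRG cells in 0.5% DMSO (top concentration 100 uM, duplicate wells), ADK mRNA induction or suppression was measured by qRT-PCR, normalised to ACTB/GAPDH/POLR2A, and fitted bidirectionally relative to vehicle.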

[17] = read-out: Alpha-fetoprotein (AFP) gene, AFP (gene 174); assay: LTEA_HepaRG_AFP: Life Technologies and Expression Analysis (LTEA) Assay for Alpha-fetoprotein (AFP) gene using HepaRG (AID 2283472)
In short: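 Differentiated human HepaRG cells exposed 48 h in serum-free induction medium, 8-point half-log series from 100 uM in 0.5% DMSO, duplicate. AFP mRNA by qRT-PCR, normalized to ACTB, GAPDH, POLR2A; bidirectional fit vs DMSO.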

BCL2L11 (gene 10018) = assay: LTEA_HepaRG_BCL2L11: Life Technologies and Expression Analysis (LTEA) Assay for Bcl-2 (BCL2L11) gene using HepaRG (AID 2283473)
In short: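 HepaRG, 48 h exposure, 8-pt half-log series from 100 uM in 0.5% DMSO, duplicates; qRT-PCR (Fluidigm TaqMan) for BCL2L11, housekeeping-normalized; bidirectional curve fit relative to DMSO baseline.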

Measured: outcome

Broad substrate specificity ATP-binding cassette transporter ABCG2 (Homo sapiens), sequence (Q9UNQ0 whole entry, looked up): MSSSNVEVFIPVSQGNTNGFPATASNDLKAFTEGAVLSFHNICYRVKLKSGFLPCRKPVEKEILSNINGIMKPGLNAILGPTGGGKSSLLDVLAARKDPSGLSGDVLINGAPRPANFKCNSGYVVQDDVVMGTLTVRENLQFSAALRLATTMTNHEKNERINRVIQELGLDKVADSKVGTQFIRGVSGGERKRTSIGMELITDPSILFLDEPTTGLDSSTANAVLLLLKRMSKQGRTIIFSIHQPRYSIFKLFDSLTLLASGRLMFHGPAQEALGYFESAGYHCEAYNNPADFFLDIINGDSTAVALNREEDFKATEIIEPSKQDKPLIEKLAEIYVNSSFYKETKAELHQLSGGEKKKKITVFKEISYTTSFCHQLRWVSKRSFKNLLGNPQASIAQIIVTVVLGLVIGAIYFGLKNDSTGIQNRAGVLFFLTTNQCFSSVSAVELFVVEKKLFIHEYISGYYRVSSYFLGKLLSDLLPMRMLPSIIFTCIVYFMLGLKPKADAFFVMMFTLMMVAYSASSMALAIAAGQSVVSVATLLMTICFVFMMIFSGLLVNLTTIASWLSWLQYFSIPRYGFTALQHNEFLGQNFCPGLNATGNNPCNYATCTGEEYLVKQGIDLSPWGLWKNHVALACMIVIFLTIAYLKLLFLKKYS

c1cc[n+]2c(c1)-c1cccc[n+]1CC2
inactive: [1] | [2] | [3] | [4] | [5] | [6] | [7] | [8] | [9] | [10] | [11] | [12] | [13] | [14] | [15] | [16] | [17] | BCL2L11 (gene 10018)
